# BoNT-A LC inh2 – BoNT A light chain protease inhibition | inhibition, % at 10 µM | 0.17% of 360,000 active | multiplex microsphere protease substrate cleavage, flow cytometry | AID 588499
# Anthrax LF prot – inhibitors of Bacillus anthracis lethal factor protease; 0.12% of 360,000 active; P15917; multiplex microsphere protease cleavage assay, LF; inhibition, % at 10 µM; AID 588501
# MazF activator – activators of E. coli MazEF toxin-antitoxin RNase. FAM/BHQ RNA-DNA oligo cleavage fluorescence, 5 h. 0.32% of 350,000 active. activation, % at 20 µM. P0AE70; in the data active = activation above about 50%
# BoNT-F LC inh – BoNT F light chain protease inhibition; Multiplex microsphere protease cleavage assay, flow cytometry; inhibition, % at 10 µM; 0.22% of 360,000 active; AID 588497; in the data active = inhibition above about 35%, passing the limit was not always enough; inconclusive = no clear call, values can overlap the other calls
# Bead autofluor – compound fluorescence in toxin protease inhibitor counterscreen; compound autofluorescence counterscreen, microsphere flow cytometry; stronger effect = higher value; fluorescence intensity (test concentration not listed); 3.1% of 360,000 active; in the data active = fluorescence intensity above about 16000; inconclusive = no clear call, values can overlap the other calls
# A number is an active result; . = inactive; ? = inconclusive; / = no result given; + = active, no number. Shown are actives, neighbours in structure and some others; about 3.6% of the full set was active somewhere. Cut-off read from the data, not from the text of the source, unless noted: active = inhibition above about 30%; inconclusive = no clear call, values can overlap the other calls; inactive = below that.
SMILES,BoNT-A LC inh2,Anthrax LF prot,MazF activator,BoNT-F LC inh,Bead autofluor
NNC(=O)C=C1CCN(c2ncc(C(F)(F)F)cc2Cl)CC1,.,.,.,.,20786
COc1ccc(CCNC(=O)CSc2nc3cc(Cl)ccc3o2)cc1OC,.,.,.,.,.
Cc1ccc(SCc2nc3ccccc3n2CC(=O)Nc2c(C)cccc2C)cc1,.,.,.,.,22196
COc1cc(/C=C/C(=O)OCC(=O)Nc2ccc3[nH]c(=O)[nH]c3c2)ccc1OC(F)F,.,.,.,.,.
Cc1ccc2c(CNCc3ccco3)cc(=O)oc2c1,.,.,.,.,23320
CCCCn1c(CN(Cc2ccccc2)Cc2ccccc2)nc2c1c(=O)n(C)c(=O)n2C,.,.,.,.,.
COc1ccc2oc(=O)cc(CN3CCN(Cc4ccccc4)CC3)c2c1,.,.,.,.,.
O=C(c1cc2ncc(Br)cn2n1)N1CCOCC1,?,.,.,.,24596
O=C(CN1C(=O)NC2(CCCC2)C1=O)NCCc1ccccc1,.,.,.,.,.
O=C(Nc1ccc(Cl)cc1)N1CCC(c2nc(-c3cccs3)no2)CC1,?,.,.,.,24323
Cc1ccc(-c2nnn(CC(=O)N(c3ccccc3F)C(CC(C)C)C(=O)NCC3CCCO3)n2)cc1 (stereo not given),.,.,.,.,16688
CCOC(=O)N1CCN(C(=O)CN(Cc2ccc(Cl)cc2)S(=O)(=O)c2ccc(C)cc2)CC1,.,.,.,.,24719
CC(C)(C)OC(=O)N1C[C@H](O)C[C@H]1C(=O)OCC(=O)c1ccc([N+](=O)[O-])cc1,.,.,.,.,.
Clc1ccc(CSc2ccc(-c3ccccn3)nn2)cc1,.,.,.,.,.
COc1ccc(Cc2c(-c3cccc(Br)c3)nc3ccc(Br)cn23)c(C)c1,.,.,/,.,.
Cn1c(=O)c2c(nc(NCc3ccc4c(c3)OCO4)n2Cc2ccccc2)n(C)c1=O,.,.,.,.,.
COc1ccc(CN2C(=O)CCC2(C)c2nc3ccccc3[nH]2)cc1 (stereo not given),.,.,/,.,.
CCC(=O)Nc1nc2cc(OC)ccc2s1,.,.,.,.,.
Cc1occc1-c1nnc(SCC(=O)Nc2nc(-c3ccccc3)cs2)o1,.,.,.,.,19701
COc1ccc(C(=O)N2CCN(c3cccc(C)c3C)CC2)cc1S(=O)(=O)NC1CC1,.,.,.,.,.
Fc1ccc2c(c1)C(c1ccc(N3CCOCC3)cc1)=NNC(c1cccs1)=N2,?,.,.,.,19055
COc1cc(C(=O)N2CCCC(c3nc(-c4cccs4)no3)C2)cc(OC)c1OC (stereo not given),.,.,.,.,17019
O=C(CN1CCc2cc3c(cc2C1)OCCCO3)Nc1c(F)cccc1F,.,.,.,.,.
CC(=O)N1CCc2cc(S(=O)(=O)NC(C)c3ccccc3)ccc21 (stereo not given),.,.,.,.,.
Cc1ccc(OCCSc2nnc(-c3ccncc3)n2C)cc1,.,.,.,.,22301
SMILES,BoNT-A LC inh2,Anthrax LF prot,MazF activator,BoNT-F LC inh,Bead autofluor
COc1ccc(N(CC(=O)Nc2ccccc2C(=O)NCCc2ccccc2)S(C)(=O)=O)cc1OC,.,.,.,.,21907
O=c1oc2cc(O)c(Cl)cc2c2ccccc12,.,.,.,.,.
Cc1ccc2nc(NCc3ccco3)c(C=NCc3ccco3)c(=O)n2c1,.,.,.,.,.
COCCn1c(SCC(=O)N2CCCCC2)nc2ccccc2c1=O,.,.,.,.,.
CC1CCN(CC(=O)NCc2ccccc2)CC1,.,.,.,.,22476
COc1cccc(NC(=O)N2CCCC2C(=O)NCc2ccccc2F)c1 (stereo not given),.,.,.,.,.
C(=C\c1ccccc1)/CN1CCN(C(c2ccccc2)c2nnnn2C2CCCCC2)CC1 (stereo not given),.,.,/,.,.
Cc1ccc(CSC2=NCCN2S(=O)(=O)c2ccc(C)cc2)cc1,.,.,.,.,.
CCN1CCN(c2ccc(N3CCN(S(=O)(=O)c4cc([N+](=O)[O-])ccc4C)CC3)nn2)CC1,/,/,.,/,/
Cc1ccccc1N=Cc1ccc[nH]1,.,.,.,?,.
CCC1Oc2ccc(C)cc2N(CC(=O)NCCCN2CCCCC2CC)C1=O (stereo not given),.,.,.,.,24712
Cc1cc(=O)oc(C)c1C(=O)NCCc1ccccc1,.,.,.,.,.
CCCCNC(=O)CSc1nc2ccccc2c(=O)n1C1CCCC1,.,.,.,.,19876
Cc1nn(CCOc2ccccc2)c(=O)n1-c1ccc(Cl)cc1,.,.,.,.,.
Cc1c(C(=O)N2CCCc3ccccc32)oc2ccc(S(=O)(=O)N3CCOCC3)cc12,.,.,.,.,16777
CS(=O)(=O)NCCSCc1c(F)cccc1Cl,.,.,.,.,.
O=C(Nc1c(F)c(F)c(F)c(F)c1F)c1ccc(Br)o1,.,.,.,.,.
O=C(Nc1nc2ccccc2s1)C1CCCN1S(=O)(=O)c1ccc(Cl)cc1 (stereo not given),?,.,.,.,22849
Cc1ccc(SCC(=O)OC(C)C(=O)NCc2ccccc2)cc1 (stereo not given),.,.,.,.,.
O=C(O)CCC(=O)NNC(=O)CCC1CCCCC1,.,.,.,.,.
COc1ccc(S(=O)(=O)NCCSCc2ccco2)cc1OC,.,.,.,.,.
COc1ccc(C2=NN(C(=O)CN3CCCCC3)C(c3ccc(OC)cc3)C2)cc1 (stereo not given),?,.,.,?,.
O=C(NCc1ccccc1)c1ccc(NC(=O)C2CCC2)cc1,.,.,.,.,.
CCOn1c(-n2nc(C)cc2C)nc2ccccc2c1=O,.,.,.,.,20487
O=C(CCC(=O)NC1CCCCCC1)Nc1nnc(C(F)(F)F)s1,?,.,.,.,21138
SMILES,BoNT-A LC inh2,Anthrax LF prot,MazF activator,BoNT-F LC inh,Bead autofluor
Cc1cc(C)c(C)c(OCc2nc(-c3cccnc3)no2)c1,.,.,.,.,21478
COc1cccc(N=Nc2ccc3ccccc3c2O)c1,.,.,76,.,.
CC1CCN(C(=O)CSc2nnc(-c3cccnc3)n2C2CCCCC2)CC1,?,.,.,.,17010
Cc1cc2cc(CN3C(=O)c4ccccc4C3=O)ccc2n1C,88.3,.,.,.,.
N#CC1=C(Nc2ccc(Br)cc2)CCC1,.,.,.,.,16939
COc1ccc(OC)c(NC2c3ncccc3C(=O)N2Cc2ccco2)c1 (stereo not given),.,.,.,.,16912
COC(=O)[C@]12CCCCC=C1N(CCC1=CCCCC1)C(=O)[C@H](CC(=O)N1CCN(C(=O)C3CC3)CC1)C2,.,.,/,.,.
CS(=O)(=O)N(CC(=O)Nc1cc(Cl)ccc1Cl)c1ccccc1,.,.,.,.,24006
COc1ccc(C(=O)N(CCCO)C(C)C(=O)NC2CCCCC2)cc1OC (stereo not given),?,.,.,.,21753
CC(=O)N1CCc2cc(S(=O)(=O)NC(CC(C)C)C(=O)N3CCn4c3nc3ccccc34)ccc21 (stereo not given),.,.,.,.,21252
CCCCSCc1ccc(C(=O)O)o1,.,.,.,.,20913
COc1cccc(C2NC(=O)c3ccccc3O2)c1OC (stereo not given),?,.,.,.,18893

# Source: PubChem
